JNK3 blocker: JNK3 kinase activity inhibitors, primary screen, biochemical, human, purified enzyme; actives 0.61% (n = 60,000); AID 746, 2007; HTS; Mitogen-activated protein kinase 10 (Homo sapiens), P53779; inhibition, % at 8 µM; in the data active = inhibition above about 17%
MKP-1 inh: MKP-1 phosphatase inhibitors, primary screen, biochemical, in vitro. recombinant MKP-1, OMFP hydrolysis fluorescence. inhibition, %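 (compounds tested at a single concentration somewhere between 10 and 100 µM)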. actives 0.15% (n = 65,000). AID 374, 2006;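 active = inhibition above about 50%, limit read from the data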
Target sequence (P28562 whole entry, looked up): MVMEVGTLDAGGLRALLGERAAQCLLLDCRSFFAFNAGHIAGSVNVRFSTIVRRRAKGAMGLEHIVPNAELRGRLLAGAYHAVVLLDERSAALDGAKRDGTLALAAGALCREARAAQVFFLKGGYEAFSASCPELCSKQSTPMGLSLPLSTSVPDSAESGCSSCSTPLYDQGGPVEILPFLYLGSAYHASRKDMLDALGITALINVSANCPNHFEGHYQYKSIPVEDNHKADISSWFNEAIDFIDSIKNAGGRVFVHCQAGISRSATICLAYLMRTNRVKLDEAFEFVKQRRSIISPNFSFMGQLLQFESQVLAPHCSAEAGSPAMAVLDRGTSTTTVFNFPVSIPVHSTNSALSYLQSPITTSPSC
Hsp90 inh: tumor Hsp90 inhibitors, primary screen, cell lysate, fluorescence polarization, NCI-N417 lysate; Heat shock protein HSP 90-alpha (Homo sapiens), P07900; actives 0.35% (n = 64,000); AID 429, 2006; inhibition, % at 30 µM; Cy3B-geldanamycin FP displacement;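 active = inhibition above 50%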
ROCK2 inh: inhibitors of human ROCK2 kinase, primary screen, biochemical, high-throughput, luminescence; purified ROCK2, Kinase-Glo ATP depletion luminescence; AID 604, 2007; inhibition, % at 6 µM; Rho-associated protein kinase 2 (Homo sapiens), O75116; actives 0.35% (n = 60,000);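 active = inhibition above the screen-wide mean inhibition plus 3 SD, cut at about 18% in these data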
PKA kinase inh: inhibitors of human PKA kinase activity, primary screen, biochemical, ATP-depletion luminescence, Kemptide substrate. cAMP-dependent protein kinase catalytic subunit alpha (Homo sapiens), P17612. PKA Kemptide phosphorylation, Kinase-Glo ATP luminescence. inhibition, % at 6 µM. actives 0.1% (n = 65,000). AID 524, 2006;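 active = inhibition above the screen-wide mean inhibition plus 3 SD, cut at about 21% in these data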
Cdc25B inh: inhibitors of Cdc25B phosphatase catalytic domain, primary screen, biochemical, OMFP fluorescence | actives 0.1% (n = 65,000) | recombinant Cdc25B, OMFP fluorescence Ex485/Em525 | inhibition, %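 (compounds tested at 10 µM final in the well)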 | M-phase inducer phosphatase 2 (Homo sapiens), P30305; in the data active = inhibition above about 50%
Each line names hits and unclear results; the compound was inactive in the other large screens. Hits are enriched below; roughly 1% of the tested compounds scored in any of these assays.

CCOC(=O)CCCc1sc(N)nc1-c1[nH]c(=O)[nH]c1C	JNK3 blocker 25
CCCc1cc(-c2[nH]ncc2-c2ccc3c(c2)OCCCO3)c(O)cc1O	Hsp90 inh 77.8
Nc1nc(SCc2ccc([N+](=O)[O-])cc2)c2ncn([C@@H]3O[C@H](CO)[C@H](O)C3O)c2n1 (stereo partly drawn)	none (no result: JNK3 blocker, MKP-1 inh, ROCK2 inh, PKA kinase inh, Cdc25B inh)
COc1ccc(C(=O)Nn2cnc3scc(-c4cccs4)c3c2=O)c(O)c1	none
CCOC(=O)c1oc2c(O)c(O)ccc2c(=O)c1-c1nncn1-c1ccccc1	Hsp90 inh 60.6
COc1cc(C2NC(=O)NC(C)=C2C(=O)OCc2ccccc2)ccc1O (stereo not drawn)	JNK3 blocker 20.1
CC(=O)CCc1c(C)[nH]c2ccccc2c1=O	Hsp90 inh 82
O=c1onc2cnc3ccccc3n12	none (no result: JNK3 blocker, MKP-1 inh, ROCK2 inh, PKA kinase inh, Cdc25B inh)
O=C1CC(N2CCN(CCc3ccccn3)CC2)C(=O)N1c1ccc(Cl)cc1 (stereo not drawn)	Cdc25B inh 58.5
CCOC(=O)C1=C(C)NC(=O)NC1c1ccc(OCCO)c(OC)c1 (stereo not drawn)	none
N[C@@H](Cc1ccc(O)c(O)c1)C(=O)O	none (no result: JNK3 blocker, MKP-1 inh, ROCK2 inh, PKA kinase inh, Cdc25B inh)
Nc1ccc(-n2c(N)c(C(=O)NCc3ccc4c(c3)OCO4)c3nc4ccccc4nc32)cc1	JNK3 blocker 20.7
C/C=C1\C(=O)CC2C3CCC4=CC(=O)CC[C@]4(C)C3CC[C@]12C (stereo partly drawn)	none (no result: JNK3 blocker, MKP-1 inh, ROCK2 inh, PKA kinase inh, Cdc25B inh)
O=c1onc2n1-c1cc(Br)ccc1OC2	none (no result: JNK3 blocker, MKP-1 inh, ROCK2 inh, PKA kinase inh, Cdc25B inh)
Cc1ccc(NC(=O)CSc2nnc(-c3ccc(S(=O)(=O)N4CCCC4)cc3)o2)cc1C	MKP-1 inh 53.2
CCOC(=O)c1c(C)oc2c1c(C=NCC1CCCO1)c(O)c1ccccc12 (stereo not drawn)	Hsp90 inh 64.0
Cc1ccccc1OCC(O)Cn1c(NCCN(C)C)nc2c1c(=O)n(C)c(=O)n2C (stereo not drawn)	Hsp90 inh 92.0
N=c1ccn2c(n1)OC1[C@@H](O)[C@@H](CO)O[C@H]12 (stereo partly drawn)	none (no result: JNK3 blocker, MKP-1 inh, ROCK2 inh, PKA kinase inh, Cdc25B inh)
COc1ccc(S(=O)(=O)N(C)CC(=O)N2CCC(C(N)=O)CC2)cc1Cl	Hsp90 inh 73.4
CC(Cc1ccc(O)c(O)c1)C(C)Cc1ccc(O)c(O)c1 (stereo not drawn)	Hsp90 inh 103
CCn1nnc(NC(=O)COc2cc(C)ccc2C(C)C)n1	Hsp90 inh 72
CCOc1ccc(S(=O)(=O)Nc2cccc(Cl)c2)cc1	none
Cc1ccc(C(=O)C2=C(O)C(=O)N(CCCn3ccnc3)C2c2ccc(OC(C)C)cc2)o1 (stereo not drawn)	JNK3 blocker 27
Oc1cc(O)cc(/C=C/c2ccc(O)c(O)c2)c1	Hsp90 inh 108.3 (no result: JNK3 blocker, MKP-1 inh, ROCK2 inh, PKA kinase inh, Cdc25B inh)
CCCCCCCCCCCCC/C=C/C(O)C(N)CO (stereo not drawn)	none (no result: JNK3 blocker, MKP-1 inh, ROCK2 inh, PKA kinase inh, Cdc25B inh)
Cn1c(=O)c2c(nc(NCc3ccco3)n2CC(O)COc2ccccc2)n(C)c1=O (stereo not drawn)	none
CC(CCc1ccc(O)cc1)NCCc1ccc(O)c(O)c1 (stereo not drawn)	Hsp90 inh 61 (no result: JNK3 blocker, MKP-1 inh, ROCK2 inh, PKA kinase inh, Cdc25B inh)
CCOc1ccc(C2C(C(=O)c3ccco3)=C(O)C(=O)N2CCCn2ccnc2)cc1 (stereo not drawn)	none
CCCn1c(=O)c2[nH]c(-c3ccc(OCC(=O)Nc4ccc(C#N)cc4)cc3)nc2n(CCC)c1=O	none (no result: JNK3 blocker, MKP-1 inh, ROCK2 inh, PKA kinase inh, Cdc25B inh)
CCOC(=O)c1oc2cc(O)cc(C)c2c(=O)c1-c1cscn1	none
Cn1c(SCc2ccc(Br)cc2)nnc1-c1ccncc1	PKA kinase inh 25.1
CCOc1cc(C2NC(=O)NC(C)=C2C(=O)OCc2ccccc2)ccc1O (stereo not drawn)	JNK3 blocker 19.2
COc1ccc(-n2nc3c(c2NC(=O)c2cc(Br)ccc2Cl)CS(=O)C3)cc1 (stereo not drawn)	none
Cc1cc(O)cc(O)c1-c1onc(C(F)(F)F)c1-c1cscn1	Hsp90 inh 68.6
COC(=O)c1c(-c2cc(OC)c(OC)c(OC)c2)c2ccnc(OCc3ncccn3)c2c(=O)n1Cc1ccnc(C)c1	none (no result: JNK3 blocker, MKP-1 inh, ROCK2 inh, PKA kinase inh, Cdc25B inh)
COCCNC(=O)c1nn(-c2cc(OC)cc(OC)c2)c(=O)c2ccccc12	none
NC1(C(=O)O)CCc2cc(C(=O)O)ccc21 (stereo not drawn)	none (no result: JNK3 blocker, MKP-1 inh, ROCK2 inh, PKA kinase inh, Cdc25B inh)
Cc1nn(-c2ccccc2)c2sc(C(=O)N3CCCCC3)cc12	none
Cc1nc2sccn2c1-c1nc(-c2cc3ccccc3o2)cs1	none
C=CC[C@H](N)C(=O)O	none (no result: JNK3 blocker, MKP-1 inh, ROCK2 inh, PKA kinase inh, Cdc25B inh)
CCOc1ccc(S(=O)(=O)Nc2cc(Sc3ncn[nH]3)c3oc(=O)sc3c2)cc1	Hsp90 inh 53.9
NCC(O)C1CCCCCCC1 (stereo not drawn)	none (no result: JNK3 blocker, MKP-1 inh, ROCK2 inh, PKA kinase inh, Cdc25B inh)
COc1ccc(COC(=O)C2=C(C)NC(=O)NC2c2ccc(O)c(OC)c2)cc1 (stereo not drawn)	JNK3 blocker 27.3
Cc1cc(NC(=O)COC(=O)c2n[nH]c3ccccc23)no1	JNK3 blocker 23.0
O=C(c1n[nH]c(=O)c2ccccc12)N1CCN(C2c3ccccc3-c3ccccc32)CC1	MKP-1 inh 52, Hsp90 inh 90
CCc1c(C)[nH]c2ccccc2c1=O	none
CN=CC1=C(O)c2ccccc2C1=O	none
CC(C)c1ccc(-c2nnn(CCC(=O)O)n2)cc1	none
Cc1ccnc(Nc2nc(-c3c(C)nc4sccn34)cs2)c1	JNK3 blocker 34
COc1cc(NCCCC(C)=NO)c2ncccc2c1	none (no result: JNK3 blocker, MKP-1 inh, ROCK2 inh, PKA kinase inh, Cdc25B inh)
Cc1nnc(SCCn2c(N3CC(C)CC(C)C3)nc3c2c(=O)n(C)c(=O)n3C)s1 (stereo not drawn)	Hsp90 inh 68.2
OC[C@H]1O[C@@H](n2cnc3c(NC4CCCC4)ncnc32)C(O)[C@H]1O (stereo partly drawn)	none (no result: JNK3 blocker, MKP-1 inh, ROCK2 inh, PKA kinase inh, Cdc25B inh)
CCOC(=O)N1CCC(NC(=O)c2cn(-c3ccc(OC)cc3)c(=O)c3ccccc23)CC1	none
O=C1CC(N2CCN(Cc3ccccc3)CC2)C(=O)N1c1ccccc1 (stereo not drawn)	none
CCOC(=O)c1cccc2c1-c1ccccc1/C2=N/O	JNK3 blocker 53
CCOC(=O)N1CCC(NC(=O)c2cccn3c(=O)c4cc(Br)ccc4nc23)CC1	MKP-1 inh 53 (no result: JNK3 blocker, ROCK2 inh)
NC(C(=O)N[C@@H]1C(=O)N2C(C(=O)O)=C(Cl)CS[C@H]12)c1ccccc1 (stereo partly drawn)	none (no result: JNK3 blocker, MKP-1 inh, ROCK2 inh, PKA kinase inh, Cdc25B inh)
c1coc(-c2nc3c4c5c(sc4ncn3n2)CCCC5)c1	none
C[C@H](Cc1ccc(O)c(O)c1)[C@@H](C)Cc1ccc(O)c(O)c1	Hsp90 inh 98 (no result: JNK3 blocker, MKP-1 inh, ROCK2 inh, PKA kinase inh, Cdc25B inh)
CCOC(=O)c1ccc(Cn2cnc3ccccc3c2=O)cc1	JNK3 blocker 39.2
O=C(O)/C=C/C(O)c1ccc(Cl)cc1 (stereo not drawn)	none (no result: JNK3 blocker, MKP-1 inh, ROCK2 inh, PKA kinase inh, Cdc25B inh)

Compound activity: PubChem BioAssay, several laboratories
